About 79,000 compounds went through this panel and 15% of them were active in at least one assay; those are over-represented in the sample as a whole. Activity calls are given as the source filed them. Cut-off read from the data, not from the text of the source: active = growth inhibition above about 70%; inactive = the rest.

The experiment can be described thus: NCI Yeast Anticancer Drug Screen. Data for the mlh1 rad18 strain (AID 175). Conditions: S. cerevisiae mlh1 rad18 strain growth inhibition; at 50.0 µM; active compounds read high. Put shortly: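 A repair-deficient yeast strain is exposed to test compound, and growth is scored relative to vehicle-treated controls.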
On to `COc1ccc(C(=O)NNC(=O)c2ccc3ccccc3c2)cc1`, for which the growth inhibition was -7.3% (inactive).

For the molecule `C[N+]1(CC[N+]2(C)CCCC2c2cccnc2)CCCC1c1cccnc1` (stereo not given), the growth inhibition is 19.9% (inactive).

In the case of `CCCCC(O)CNc1ccccc1` (stereo not given), the growth inhibition is 3.75% (inactive).

As for `CC(C)=CC(=O)OC1C2C(C)C(=O)OC2C(O)C(C)C2C=CC(=O)C21C` (stereo not given), the growth inhibition was 8.2% (inactive).

For the molecule `CC(=O)N1C(=O)NC(=O)C1(C)c1cccs1` (stereo not given), the growth inhibition was 1.2% (inactive).

On to `CCCCCCC(C)OC(C)=O` (stereo not given), for which the growth inhibition is -13.8% (inactive).

As for `O=C(c1ccc(Cl)cc1Cl)N(/N=C/C=C/c1ccccc1)c1nnc(-c2ccccc2)c(-c2ccccc2)n1`, the growth inhibition is 13% (inactive).

Consider `CC(C)(Cc1ccc(Cl)cc1)NC(N)=O`, for which the growth inhibition is -31.8% (inactive).

In the case of `CC(C)c1cccc(C(C)C)c1NC(=O)OC1CCCCC1`, the growth inhibition was -2.85% (inactive).

`O=C1c2ccccc2-c2cc(F)ccc21`: the growth inhibition is -0.1% (inactive).

As for `O=C(/C=C/c1ccc2c(c1)OCO2)C1CC1`, the growth inhibition is 16.9% (inactive).

For `COC(=O)N/N=C/c1ccc(C)cc1`, the growth inhibition is -4.1% (inactive).

For the molecule `C(=N\c1oc(-c2ccccc2)c(-c2ccccc2)c1-c1ccccc1)/c1ccccc1`, the growth inhibition is 6.2% (inactive).

Take `Brc1ccncc1`: the growth inhibition is -13.6% (inactive).

As to `COc1ccc(NC(=O)COc2cc(Cl)c(Cl)cc2Cl)cc1`, the growth inhibition is -17.9% (inactive).

Regarding `O=CC(CO)CC(C=O)n1cnc2c(=O)[nH]cnc21` (stereo not given), the growth inhibition is 1.95% (inactive).

Turning to `CCOC(=O)NCC(=O)NCC(=O)NCC(N)=O`, the growth inhibition was 7.95% (inactive).

Take `N=c1ccn(CC(O)COc2ccccc2)cc1` (stereo not given): the growth inhibition was 9.55% (inactive).

Consider `CC1(C)[C@@H]2C[C@H]1C(Cc1cccc(C[C@H]3c4cc(-c5ccccn5)ncc4[C@H]4C[C@@H]3C4(C)C)c1)c1cc(-c3ccccn3)ncc12` (stereo not given in full), for which the growth inhibition is -8.65% (inactive).

As for `CC(C)NCC(O)COc1c2ccccc2nc2ccccc12` (stereo not given), the growth inhibition was 12.9% (inactive).

As to `CC1(C)OS(=O)(=O)C=C1Br`, the growth inhibition is -16.6% (inactive).

Regarding `CCCCOc1ccc(Nc2c(C(=O)O)cnc3cc4c(cc23)OCO4)cc1`, the growth inhibition was 18.4% (inactive).

Turning to `COc1cc(CN(c2ccccc2C(=O)O)S(=O)(=O)c2ccc(C)cc2)ccc1[N+](=O)[O-]`, the growth inhibition is 35.6% (inactive).

In the case of `O=C(CCl)Nc1ccc(SSc2ccc(NC(=O)CCl)cc2)cc1`, the growth inhibition is 12.9% (inactive).

For the molecule `CCCCCCCCCC(=O)N/N=C/c1ccco1`, the growth inhibition was 78% (active).

Source of the values: PubChem BioAssay (NCI).
